Reference: PubChem BioAssay (NCI)
Compounds without any hit were thinned out: in the full panel of roughly 83,000, 20% have a hit.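 For each line, cells grew in 96-well plates with the test compound present at a single concentration for 48 hours.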 A number with no mark means an inactive call. Active and inactive are the calls of the source. The calls were made as follows: active = growth percent below 10; inactive = the rest.

Tested on: HS 578T breast
Test: NCI-60 one-dose screen, 48 h (100 = growth as untreated, 0 = no growth, -100 = all killed)
Conditions: 10 µM unless noted

SMILES | growth [%]
Oc1ccccc1/C=N/Nc1nc(N/N=C/c2ccccc2O)nc(N2CCOCC2)n1 | 47
IP(CCCSc1n(Cc2ccc3ccccc3c2)c(-c2ccccc2)c(-c2ccccc2)[n+]1Cc1ccc2ccccc2c1)(c1ccccc1)(c1ccccc1)c1ccccc1 | 67.1
Cn1cc(-c2nnc(N)nc2-c2cn(C)c3ccc(F)cc23)c2cc(F)ccc21 | 90.8
N/C(=N\OC(=O)CSc1nc2ccccc2s1)c1ccc(Cl)cc1 | 97

Tested on: NCI/ADR-RES ovarian
Test: as above
Conditions: 10 µM unless noted

SMILES | growth
NS(=O)(=O)c1ccc(Nc2nc(N/N=C/c3ccc(F)cc3)nc(Nc3ccccc3)n2)cc1 | 95.6%
COc1ccc(-c2cc(-c3ccc(Cl)cc3)nc3nc(N)nn23)cc1 | 102%
COc1ccc(Cn2cc3c(c2-c2cc(OC)c(OC)c(OC)c2)CCCc2cnoc2-3)cc1 | 15.5%
CN(c1ccc(F)cc1)S(=O)(=O)c1ccc(-c2cnc(C3CC3)o2)cc1 | 9.11% (active)
COC[C@]12CC[C@@H](C)[C@H](C)[C@H]1C1=CC[C@@H]3[C@@]4(C)CCCNC(C)(C)[C@@H]4CC[C@@]3(C)[C@]1(C)CC2 | 44.3%
C=C(C)[C@@H]1CC[C@]2(C(=O)ON)CC[C@]3(C)[C@H](CC[C@@H]4[C@@]5(C)C/C(=C/c6ccc(Br)cc6)C(=O)C(C)(C)[C@@H]5CC[C@]43C)[C@@H]12 | 74.9%
CN(c1ccc(Br)cc1)S(=O)(=O)c1ccc(-c2cnc(C3CC3)o2)cc1 | 2.5% (active)
CCCCCCNC(=O)Oc1ccc(/C(=C(\C)c2ccc(Cl)cc2)c2ccc(OCCN(C)C)cc2)cc1 | 62.9%
C=C(C)[C@@H]1CC[C@]2(COS(C)(=O)=O)CC[C@]3(C)[C@H](CC[C@@H]4[C@@]5(C)CCCNC(C)(C)[C@@H]5CC[C@]43C)[C@@H]12 | 92%
O=C(NNc1nc2cc(F)ccc2n2cncc12)c1cnccn1 | 12.2%
CN1CCN(c2ccc3c(C(N)=O)c(NC(=O)c4ccc(C(C)(C)C)cc4)sc3c2)CC1 | 85.9%
NC(=O)C(=Cc1ccc(Cl)cc1)C(N)=O | 57.1%
CCN1C(=O)N(CC)C2SC(N/N=C/C=C/c3ccccc3OC)=NC21 (configuration not stated) | 11.9%
CC(=O)C1=NN(c2ccc(Cl)cc2)C(=O)CN1C | 105%
CCOC(=O)c1c(NCC(=O)Nc2ccc(Br)cc2)sc2c1CCCC2 | 25.2%
CN1CCN(c2ccc3c(c2)nc(NNC(=O)c2ccncn2)c2cccn23)CC1 | 18.8%
CCOc1c(C#N)c(Nc2ccc(S(N)(=O)=O)cc2)c(C#N)c2nnc(C)n12 | 105%
O=c1[nH]c(CNc2ccc(NCc3c(-c4ccccc4)no[n+]3[O-])cc2)nc2c1cnn2-c1ccccc1 | 60.6%
C#CCOc1ccc(C(Nc2ccc(Cl)cc2)c2nnnn2C2CCCCC2)cc1 (configuration not stated) | 76.6%

SMILES | growth
COc1cc(/C=N/Nc2ccnc3cc(Cl)ccc23)cc(OC)c1O | 2.57% (active)
COc1cc(C(=O)C[n+]2ccc3ccccc3c2)cc(OC)c1OC | 101%
Cc1ccc(NC(=O)c2ccc(CN3CCN(C)CC3)c(I)c2)cc1Oc1ccc(-c2[nH]nc3ncnc(N)c23)cc1 | 44.5%
COc1ccc(Cn2cc3c(c2-c2ccccc2)CCCc2cnoc2-3)cc1 | 29.8%
N#Cc1c(NC(=O)c2ccc(F)c(Cl)c2)sc2c1CCC(=O)C2 | -11.8% (active)
c1ccc(-c2c(-c3ccccc3)[n+](Cc3ccc4ccccc4c3)c(-c3ccccc3)n2Cc2ccc3ccccc3c2)cc1 | -65.8% (active)
CCOC(=O)C1=C(C)N=C2Sc3ccccc3N2C1c1ccccc1 (configuration not stated) | 82.3%
CCn1c2ccc(/C=N/NS(=O)(=O)CCN(C)C)cc2c2cc(/C=N/NS(=O)(=O)CCN(C)C)ccc21 | 98.1%
Cn1cc2c(c1)-c1c(sc3nc(-c4ccc(NC(=O)Nc5cc(C(C)(C)C)on5)cc4)cn13)CC2 | 52.8%
CCOC(=O)c1c(NC(=O)c2ccc(C(C)(C)C)cc2)sc2cc(OCCN3CCCCC3)ccc12 | 88.3%
COc1ccccc1/C=C/C=N/NC1=NC2C(S1)N(C)C(=O)N2c1ccccc1 (configuration not stated) | 10.4%
CC1(C)CC[C@]2(C(=O)O)CC[C@]3(C)C(=CCC4[C@@]5(C)C[C@@H](O)[C@@H]6OC(c7cccc([N+](=O)[O-])c7)OC[C@@]6(C)C5CC[C@]43C)C2C1 (some centres not stated) | 39.7%
CN(C)c1ncc(/C=C2\SC(=S)N(Cc3ccccc3Cl)C2=O)s1 | 90.8%
O=C(/C=C1\C=CN(CCCCO)c2ccccc21)n1ccc2ccccc21 | 105%
C#C[C@]1(O)CC[C@H]2[C@@H]3CC=C4c5sc(Nc6nc(C)cc(OC)n6)nc5CC[C@]4(C)[C@H]3CC[C@@]21C | 62.7%
Oc1ccccc1/C=N/Nc1nc(N/N=C/c2ccccc2O)nc(N2CCOCC2)n1 | 22.9%
IP(CCCSc1n(Cc2ccc3ccccc3c2)c(-c2ccccc2)c(-c2ccccc2)[n+]1Cc1ccc2ccccc2c1)(c1ccccc1)(c1ccccc1)c1ccccc1 | 94.1%
Cn1cc(-c2nnc(N)nc2-c2cn(C)c3ccc(F)cc23)c2cc(F)ccc21 | 99.8%
N/C(=N\OC(=O)CSc1nc2ccccc2s1)c1ccc(Cl)cc1 | 101%
